# Test results taken from PubChem BioAssay (EPA / NIEHS).
# Inconclusive results are not listed. Calls of active or inactive are those of the source. How the source made its calls, unless noted: active means hit-call score of the fitted dose curve at least 0.9, where 1 is the maximum; inconclusive means response in the unintended direction; inactive means score below 0.9.
# Legend:
# [1] = system: zebrafish Peroxisome Proliferator-activated Receptor gamma (PPARg), gene 557037; assay: ATG_zfPPARg_XSP1: Attagene TRANS-FACTORIAL Multi-Species (XSP1) HepG2 Assay for zebrafish Peroxisome Proliferator-activated Receptor gamma (PPARg) (AID 2283801)
# Procedure, shortened: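 Trans-activation readout of chimeric zebrafish PPARg–GAL4 in transiently transfected human HepG2 cells, 24 h chemical exposure (medium includes 3 nM 6-alpha-fluorotestosterone). Reporter transcripts measured by RT-PCR and capillary electrophoresis, fitted as gain over DMSO.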
# [2] = target: Nuclear receptor subfamily 1 group I member 2 (Mus musculus) (UniProt O54915); assay: ATG_mPXR_XSP1: Attagene TRANS-FACTORIAL Multi-Species (XSP1) HepG2 Assay for mouse Pregnane X Receptor (PXR) (AID 2283803)
# Chain of Nuclear receptor subfamily 1 group I member 2 (Mus musculus) (O54915 whole entry, looked up, the tested form may be a part): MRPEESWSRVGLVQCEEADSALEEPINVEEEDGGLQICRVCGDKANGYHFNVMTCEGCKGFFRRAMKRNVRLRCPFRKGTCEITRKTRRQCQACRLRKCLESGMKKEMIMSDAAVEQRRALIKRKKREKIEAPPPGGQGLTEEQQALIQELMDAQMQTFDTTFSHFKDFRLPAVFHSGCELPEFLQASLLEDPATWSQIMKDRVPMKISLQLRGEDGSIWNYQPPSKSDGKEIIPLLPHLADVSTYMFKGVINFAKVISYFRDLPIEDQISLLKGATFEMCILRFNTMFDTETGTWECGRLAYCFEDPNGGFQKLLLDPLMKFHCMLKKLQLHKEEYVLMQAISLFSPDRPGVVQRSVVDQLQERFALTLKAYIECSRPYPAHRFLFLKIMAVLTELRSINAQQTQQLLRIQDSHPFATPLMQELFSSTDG
# Procedure, shortened: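 Transiently transfected HepG2 cells expressing a receptor-Gal4 chimera drive a GAL4-UAS reporter; 3 nM 6-alpha-fluorotestosterone included. Reporter mRNA read 24 h post-dose by RT-PCR and capillary electrophoresis; gain of signal relative to DMSO.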
# [3] = system: turtle Thyroid Hormone Receptor, alpha (TRa), gene 101949057; assay: ATG_trTRa_XSP1: Attagene TRANS-FACTORIAL Multi-Species (XSP1) HepG2 Assay for turtle Thyroid Hormone Receptor, alpha (TRa) (AID 2283806)
# Procedure, shortened: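 After 24 h chemical exposure, reporter transcripts were measured by RT-PCR with fluorescent primer extension, HpaI digestion and capillary electrophoresis. Cells were transiently transfected HepG2 expressing exogenous NR-Gal4 chimeras; medium contained 3 nM 6-alpha-fluorotestosterone; fitted upward relative to DMSO.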
# [4] = target: zebrafish Thyroid Hormone Receptor alpha (TRa), thraa (gene 30670) (UniProt Q98867); assay: ATG_zfTRa_XSP1: Attagene TRANS-FACTORIAL Multi-Species (XSP1) HepG2 Assay for zebrafish Thyroid Hormone Receptor alpha (TRa) (AID 2283807)
# Chain of zebrafish Thyroid Hormone Receptor alpha (TRa), thraa (gene 30670) (Q98867 whole entry, looked up, the tested form may be a part): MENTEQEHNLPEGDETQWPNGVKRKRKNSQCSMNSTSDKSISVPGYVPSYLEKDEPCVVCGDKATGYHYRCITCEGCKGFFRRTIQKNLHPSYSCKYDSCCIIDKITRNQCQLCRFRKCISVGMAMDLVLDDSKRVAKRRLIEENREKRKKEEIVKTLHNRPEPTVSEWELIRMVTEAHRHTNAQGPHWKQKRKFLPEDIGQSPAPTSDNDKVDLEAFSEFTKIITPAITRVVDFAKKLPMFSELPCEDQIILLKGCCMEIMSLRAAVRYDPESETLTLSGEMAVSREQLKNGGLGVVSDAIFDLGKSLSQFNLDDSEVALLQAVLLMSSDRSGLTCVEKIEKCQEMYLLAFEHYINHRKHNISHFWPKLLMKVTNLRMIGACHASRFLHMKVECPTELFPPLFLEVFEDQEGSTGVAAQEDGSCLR
# Procedure, shortened: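 Reporter transcripts driven by a chimeric zebrafish TRa–Gal4 protein were measured by RT-PCR with fluorescent labelling and capillary electrophoresis. These came from transiently transfected HepG2 cells after 24 h chemical exposure, with 3 nM 6-alpha-fluorotestosterone added; baseline was DMSO.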
# [5] = target: human Thyroid hormone Receptor beta (TRb), THRB (gene 7068) (UniProt P10828); assay: ATG_hTRb_XSP1: Attagene TRANS-FACTORIAL Multi-Species (XSP1) HepG2 Assay for human Thyroid hormone Receptor beta (TRb) (AID 2283808)
# Chain of human Thyroid hormone Receptor beta (TRb), THRB (gene 7068) (P10828 whole entry, looked up, the tested form may be a part): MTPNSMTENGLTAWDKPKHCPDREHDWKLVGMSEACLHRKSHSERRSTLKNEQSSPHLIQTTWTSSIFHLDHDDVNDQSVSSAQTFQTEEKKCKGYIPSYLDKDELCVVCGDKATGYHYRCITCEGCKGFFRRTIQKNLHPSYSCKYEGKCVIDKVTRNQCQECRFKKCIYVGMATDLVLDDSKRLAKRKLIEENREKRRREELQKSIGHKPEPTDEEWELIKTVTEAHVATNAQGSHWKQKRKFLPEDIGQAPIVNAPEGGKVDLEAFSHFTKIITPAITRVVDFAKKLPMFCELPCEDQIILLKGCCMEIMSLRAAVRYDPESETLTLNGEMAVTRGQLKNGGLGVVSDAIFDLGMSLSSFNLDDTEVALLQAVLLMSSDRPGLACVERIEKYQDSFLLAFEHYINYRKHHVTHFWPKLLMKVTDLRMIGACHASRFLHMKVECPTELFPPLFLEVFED
# Procedure, shortened: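 Readout is reporter mRNA induction measured by RT-PCR, fluorescent labelling and capillary electrophoresis, fitted upward relative to DMSO. Transiently transfected human HepG2 cells expressing NR-Gal4 chimeras were dosed for 24 h, medium containing 3 nM 6-alpha-fluorotestosterone.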
# [6] = target: zebrafish Thyroid Hormone Receptor beta (TRb), thrb (gene 30607) (UniProt Q9PVE4); assay: ATG_zfTRb_XSP1: Attagene TRANS-FACTORIAL Multi-Species (XSP1) HepG2 Assay for zebrafish Thyroid Hormone Receptor beta (TRb) (AID 2283809)
# Chain of zebrafish Thyroid Hormone Receptor beta (TRb), thrb (gene 30607) (Q9PVE4 whole entry, looked up, the tested form may be a part): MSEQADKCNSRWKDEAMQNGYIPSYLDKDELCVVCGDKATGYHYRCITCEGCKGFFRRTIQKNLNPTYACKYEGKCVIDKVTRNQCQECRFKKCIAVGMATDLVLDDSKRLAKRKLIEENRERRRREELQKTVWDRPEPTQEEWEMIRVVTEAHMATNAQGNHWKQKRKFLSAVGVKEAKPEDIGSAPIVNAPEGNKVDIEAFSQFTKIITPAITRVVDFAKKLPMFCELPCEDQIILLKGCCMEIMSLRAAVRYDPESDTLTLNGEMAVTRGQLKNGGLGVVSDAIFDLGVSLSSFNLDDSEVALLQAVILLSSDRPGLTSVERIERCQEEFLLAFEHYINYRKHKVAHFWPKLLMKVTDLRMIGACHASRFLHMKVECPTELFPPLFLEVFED
# Procedure, shortened: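 HepG2 cells transiently transfected with multiplexed GAL4-UAS reporter units expressing chimeric zebrafish TRb–Gal4. Dosed 24 h with 3 nM 6-alpha-fluorotestosterone present; reporter mRNA measured by RT-PCR, HpaI digestion and capillary electrophoresis; gain of signal versus DMSO.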
# [7] = ATG_M_19_XSP2: Attagene TRANS-FACTORIAL Multi-Species (XSP2) HepG2 Assay for M32 Transcription Factor (Internal Marker) (AID 2283822)
# Procedure, shortened: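 Internal background marker in a multi-species nuclear receptor TRANS panel: transfected HepG2 cells exposed 24 h, with 3 nM 6-alpha-fluorotestosterone and 1.5 nM norgestrel present. Readout is RT-PCR of reporter transcripts resolved by capillary electrophoresis, gain-of-signal versus DMSO.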
# [8] = system: zebrafish Estrogen Receptor (ER2b), gene 317733; assay: ATG_zfER2b_XSP2: Attagene TRANS-FACTORIAL Multi-Species (XSP2) HepG2 Assay for zebrafish Estrogen Receptor (ER2b) (AID 2283823);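 further: fitted upward as reporter gain over DMSO so potency reflects activation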
# Procedure, shortened: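 Cells used were HepG2, transiently transfected with chimeric nuclear receptor-Gal4 reporter units. After 24 h of chemical treatment, reporter transcripts were amplified by RT-PCR, labelled and sized by capillary electrophoresis, with induction analysed relative to DMSO.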
# [9] = system: frog Estrogen Receptor (ER2), gene 100174814; assay: ATG_frER2_XSP2: Attagene TRANS-FACTORIAL Multi-Species (XSP2) HepG2 Assay for frog Estrogen Receptor (ER2) (AID 2283828)
# Procedure, shortened: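 Cells were transfected with reporter constructs under GAL4-UAS control, dosed with chemicals for 24 h, then lysed for RNA; the frog ER2-driven reporter mRNA was quantified by capillary electrophoresis of labeled PCR fragments, with activity fitted upward from DMSO.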
# [10] = target: Nuclear receptor subfamily 1 group I member 2 (Mus musculus) (UniProt O54915); assay: ATG_mPXR_XSP2: Attagene TRANS-FACTORIAL Multi-Species (XSP1) HepG2 Assay for mouse Pregnane X Receptor (PXR) (AID 2283831)
# Procedure, shortened: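 Reporter transcripts were quantified by RT-PCR, FAM primer extension, HpaI digestion and capillary electrophoresis after 24 h of chemical exposure in transiently transfected HepG2 cells carrying chimeric receptor-GAL4 constructs; DMSO served as baseline.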
# [11] = target: zebrafish Thyroid Hormone Receptor alpha (TRa), thraa (gene 30670) (UniProt Q98867); assay: ATG_zfTRa_XSP2: Attagene TRANS-FACTORIAL Multi-Species (XSP1) HepG2 Assay for zebrafish Thyroid Hormone Receptor alpha (TRa) (AID 2283832);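 further: actives raise zebrafish TRa-Gal4 reporter transcript above DMSO baseline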
# Procedure, shortened: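 HepG2, transient MRTU transfection, exogenous NR-Gal4 chimeras; 24 h dosing; mRNA readout via RT-PCR/CE fluorescence; positive direction vs DMSO.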
# [12] = system: turtle Thyroid Hormone Receptor, alpha (TRa), gene 101949057; assay: ATG_trTRa_XSP2: Attagene TRANS-FACTORIAL Multi-Species (XSP1) HepG2 Assay for turtle Thyroid Hormone Receptor, alpha (TRa) (AID 2283834);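 further: hits raise reporter mRNA over the DMSO baseline so AC50 marks activators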
# Procedure, shortened: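 Transfection of HepG2 with multiple reporter transcription units, then chemical dosing for 24 h. Total RNA was reverse-transcribed, reporter sequences PCR-amplified and FAM-labelled, then sized by capillary electrophoresis. DMSO served as baseline.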
# [13] = target: human Thyroid hormone Receptor alpha (TRa), THRA (gene 7067) (UniProt P10827); assay: ATG_hTRa_XSP2: Attagene TRANS-FACTORIAL Multi-Species (XSP2) HepG2 Assay for human Thyroid hormone Receptor alpha (TRa) (AID 2283838)
# Chain of human Thyroid hormone Receptor alpha (TRa), THRA (gene 7067) (P10827 whole entry, looked up, the tested form may be a part): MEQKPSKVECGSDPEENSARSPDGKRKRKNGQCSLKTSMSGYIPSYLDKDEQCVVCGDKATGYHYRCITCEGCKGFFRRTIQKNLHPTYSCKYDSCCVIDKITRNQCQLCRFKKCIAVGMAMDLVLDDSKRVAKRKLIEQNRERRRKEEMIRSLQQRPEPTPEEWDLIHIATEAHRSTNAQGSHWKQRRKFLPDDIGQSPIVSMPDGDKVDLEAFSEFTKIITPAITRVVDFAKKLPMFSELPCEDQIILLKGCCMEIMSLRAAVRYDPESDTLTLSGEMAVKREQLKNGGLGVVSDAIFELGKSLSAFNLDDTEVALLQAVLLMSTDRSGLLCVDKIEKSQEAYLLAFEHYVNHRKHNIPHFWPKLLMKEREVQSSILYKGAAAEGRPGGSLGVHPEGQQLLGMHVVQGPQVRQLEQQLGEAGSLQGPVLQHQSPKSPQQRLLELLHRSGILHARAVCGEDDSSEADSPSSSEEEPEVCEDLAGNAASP
# Procedure, shortened: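 Reporter transcripts were read by RT-PCR with fluorescent primer extension, HpaI digestion and capillary electrophoresis. These came from HepG2 cells carrying multiplexed TRa-Gal4 TRANS constructs, harvested 24 hours after dosing. The medium also held 6-alpha-fluorotestosterone (3 nM) and norgestrel (1.5 nM), and increases were fitted against DMSO.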
# [14] = target: frog Thyroid hormone Receptor alpha (TRa), thra-a (gene 397942) (UniProt P15204); assay: ATG_frTRa_XSP2: Attagene TRANS-FACTORIAL Multi-Species (XSP2) HepG2 Assay for frog Thyroid hormone Receptor alpha (TRa) (AID 2283839)
# Chain of frog Thyroid hormone Receptor alpha (TRa), thra-a (gene 397942) (P15204 whole entry, looked up, the tested form may be a part): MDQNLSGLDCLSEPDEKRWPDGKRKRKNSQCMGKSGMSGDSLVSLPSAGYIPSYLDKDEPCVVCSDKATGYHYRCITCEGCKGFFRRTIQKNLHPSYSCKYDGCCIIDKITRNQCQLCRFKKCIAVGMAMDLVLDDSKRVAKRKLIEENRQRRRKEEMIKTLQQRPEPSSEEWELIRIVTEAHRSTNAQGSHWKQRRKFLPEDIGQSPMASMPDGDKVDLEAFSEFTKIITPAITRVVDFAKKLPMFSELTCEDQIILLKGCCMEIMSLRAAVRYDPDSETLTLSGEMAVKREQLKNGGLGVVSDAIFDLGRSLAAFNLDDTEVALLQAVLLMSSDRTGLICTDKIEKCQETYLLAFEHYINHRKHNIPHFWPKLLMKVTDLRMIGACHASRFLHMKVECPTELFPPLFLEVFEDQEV
# Procedure, shortened: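 Transfect HepG2 with multiple reporter units (GAL4-UAS), dose chemical, incubate 24 h. Isolate RNA, reverse-transcribe, PCR-amplify reporter, label with 6-FAM by primer extension, digest with HpaI, run capillary electrophoresis; induction scored against DMSO.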
# [15] = target: human Thyroid hormone Receptor beta (TRb), THRB (gene 7068) (UniProt P10828); assay: ATG_hTRb_XSP2: Attagene TRANS-FACTORIAL Multi-Species (XSP2) HepG2 Assay for human Thyroid hormone Receptor beta (TRb) (AID 2283840);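 further: actives raise reporter mRNA so potency reflects agonist-like gain of signal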
# Procedure, shortened: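 Transient transfection of human HepG2 with multi-species NR-Gal4/GAL4-UAS reporter constructs; 24 h compound treatment; RNA isolation, reverse transcription, PCR and HpaI digest; capillary electrophoresis of labeled fragments; activity fitted upward versus DMSO.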
# [16] = target: Thyroid hormone receptor alpha (Rattus norvegicus) + Thyroid hormone receptor beta (Rattus norvegicus) (UniProt P18113+P63059); assay: TOX21_TR_LUC_GH3_Agonist_Followup: Tox21 GH3 Thyroid Hormone Receptor Agonism Luciferase Follow-Up Assay (AID 2283939)
# Chain of Thyroid hormone receptor alpha (Rattus norvegicus) + Thyroid hormone receptor beta (Rattus norvegicus) (P63059 whole entry, looked up): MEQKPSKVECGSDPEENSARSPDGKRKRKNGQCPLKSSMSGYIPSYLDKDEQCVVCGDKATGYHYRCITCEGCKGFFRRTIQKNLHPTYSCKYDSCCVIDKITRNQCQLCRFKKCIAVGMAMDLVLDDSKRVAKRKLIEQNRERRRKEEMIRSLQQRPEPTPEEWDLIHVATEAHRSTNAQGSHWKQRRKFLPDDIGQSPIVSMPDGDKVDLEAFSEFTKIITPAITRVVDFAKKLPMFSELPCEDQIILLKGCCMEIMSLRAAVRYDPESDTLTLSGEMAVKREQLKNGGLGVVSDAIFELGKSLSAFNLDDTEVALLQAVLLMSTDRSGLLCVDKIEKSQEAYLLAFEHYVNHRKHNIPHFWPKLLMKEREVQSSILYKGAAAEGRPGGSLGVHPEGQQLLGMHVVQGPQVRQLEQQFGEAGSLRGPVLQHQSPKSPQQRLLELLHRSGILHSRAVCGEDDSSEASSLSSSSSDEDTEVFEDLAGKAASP
# Chain of Thyroid hormone receptor alpha (Rattus norvegicus) + Thyroid hormone receptor beta (Rattus norvegicus) (P18113 whole entry, looked up): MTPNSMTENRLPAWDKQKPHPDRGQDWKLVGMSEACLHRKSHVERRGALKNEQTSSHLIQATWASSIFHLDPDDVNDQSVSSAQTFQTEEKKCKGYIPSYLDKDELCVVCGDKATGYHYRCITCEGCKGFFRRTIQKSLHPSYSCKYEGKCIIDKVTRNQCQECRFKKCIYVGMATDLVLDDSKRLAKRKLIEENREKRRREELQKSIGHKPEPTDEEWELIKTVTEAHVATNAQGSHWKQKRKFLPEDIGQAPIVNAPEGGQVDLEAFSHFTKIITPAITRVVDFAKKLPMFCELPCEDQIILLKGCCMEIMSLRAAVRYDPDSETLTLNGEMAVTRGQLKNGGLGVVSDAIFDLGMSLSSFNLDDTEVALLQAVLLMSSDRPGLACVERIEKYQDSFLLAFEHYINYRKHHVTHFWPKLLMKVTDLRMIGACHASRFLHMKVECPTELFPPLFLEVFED
# Procedure, shortened: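 Agonist-mode confirmatory run: 15 concentrations (5 nM to 92 uM final) on GH3 rat pituitary cells, 24 h at 37C/5% CO2, T3 as positive control. Luminescence read with ONE-Glo after 30 min.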
# THRA (gene 7067) = THRA (gene 7067) (UniProt P10827); assay: TOX21_TRA_COA_Agonist_Followup_ratio: Tox21 Thyroid Hormone Receptor alpha Agonism through Coactivator Recruitment Follow-Up Assay, Ratio (AID 2283948; active means hit-call score of the fitted dose curve at least 0.9, where 1 is the maximum; inactive means score below 0.9)
# Chain of THRA (gene 7067) (P10827 whole entry, looked up, the tested form may be a part): as the sequence (P10827 whole entry, looked up, the tested form may be a part) above
# Procedure, shortened: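 Follow-up specificity assay in which TRα ligand-binding domain, expressed as a GST fusion, recruits a fluorescein-labelled SRC-2 peptide. Energy transfer from a terbium anti-GST antibody gives the acceptor/donor ratio, fitted upward relative to DMSO.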
# THRB (gene 7068) [17] = target: THRB (gene 7068) (UniProt P10828); assay: TOX21_TRB_BLA_Agonist_Followup_ratio: Tox21 Thyroid Hormone Receptor beta Agonism Beta-lactamase (BLA) Follow-Up Assay, Ratio (AID 2283954)
# Chain of THRB (gene 7068) (P10828 whole entry, looked up, the tested form may be a part): as the sequence (P10828 whole entry, looked up, the tested form may be a part) above
# Procedure, shortened: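 Agonist mode: compounds (11-point, triplicate) incubated 18 h with HEK293T cells carrying GAL4-DBD/human TRβ-LBD and UAS-β-lactamase. Blue/green (460/530 nm) FRET ratio read after 2 h CCF4-AM loading; CellTiter-Glo viability run in the same plates.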
# THRB (gene 7068) [18] = target: THRB (gene 7068) (UniProt P10828); assay: TOX21_TRB_COA_Agonist_Followup_ratio: Tox21 Thyroid Hormone Receptor beta Agonism through Coactivator Recruitment Follow-Up Assay, Ratio (AID 2283963; active means hit-call score of the fitted dose curve at least 0.9, where 1 is the maximum; inactive means score below 0.9)
# Procedure, shortened: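 Cell-free TR-FRET coactivator recruitment: GST-tagged TRβ LBD (5.0 nM) with 0.10% BSA incubated with compound, then fluorescein-SRC-2 peptide (200 nM) and Tb-anti-GST antibody (2 nM) added. 520:495 nm ratio normalized to DMSO (0%) and T3 (100%).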
# [19] = target: Retinoic acid receptor RXR-alpha (Homo sapiens) (UniProt P19793); assay: TOX21_TR_RXR_BLA_Agonist_Followup_ratio: Tox21 Thyroid Hormone Receptor beta Retinoid X Receptor alpha (RXRa) Agonism Beta-lactamase (BLA) Follow-Up Assay, Ratio (AID 2283968)
# Chain of Retinoic acid receptor RXR-alpha (Homo sapiens) (P19793 whole entry, looked up): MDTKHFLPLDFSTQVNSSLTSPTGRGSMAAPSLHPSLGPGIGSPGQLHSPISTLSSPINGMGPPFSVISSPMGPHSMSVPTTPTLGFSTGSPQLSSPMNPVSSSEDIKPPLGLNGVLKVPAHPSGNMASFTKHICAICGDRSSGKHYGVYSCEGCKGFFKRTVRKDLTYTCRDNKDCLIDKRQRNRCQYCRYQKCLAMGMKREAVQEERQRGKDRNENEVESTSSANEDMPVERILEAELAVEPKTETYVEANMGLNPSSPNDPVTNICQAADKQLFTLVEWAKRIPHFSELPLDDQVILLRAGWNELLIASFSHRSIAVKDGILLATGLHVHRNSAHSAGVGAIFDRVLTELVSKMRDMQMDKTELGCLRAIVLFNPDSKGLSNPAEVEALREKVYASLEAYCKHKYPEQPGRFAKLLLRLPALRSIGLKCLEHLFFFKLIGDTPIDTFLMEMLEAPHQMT
# Procedure, shortened: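 Cells were first allowed to attach for 5 h, after which compounds in DMSO were pinned at 11 concentrations and incubated 16 h at 37C. LiveBLAzer CCF4-AM substrate was then added for 2 h at room temperature before reading 460 and 530 nm fluorescence.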
structure (smiles),measurement,setting,value
CC(C)CCCCCCCOC(=O)c1ccccc1C(=O)OCCCCCCCC(C)C,outcome,[1],inactive
same,AC50,[2],611 nM (active)
same,outcome,[3],inactive
same,outcome,[4],inactive
same,outcome,[5],inactive
same,outcome,[6],inactive
same,outcome,[7],inactive
same,outcome,[8],inactive
same,outcome,[9],inactive
same,AC50,[10],1520 nM (active)
same,outcome,[11],inactive
same,AC50,[12],100000 nM (active)
same,outcome,[13],inactive
same,outcome,[14],inactive
same,outcome,[15],inactive
same,outcome,[16],inactive
same,outcome,THRA (gene 7067),inactive
same,outcome,THRB (gene 7068) [17],inactive
same,outcome,THRB (gene 7068) [18],inactive
same,outcome,[19],inactive
